High-throughput results as filed in PubChem BioAssay.
NALP1 yeast inh = NALP1 inhibition | S. cerevisiae NALP1/ASC/caspase-1 growth, X-gal OD620, 72 h | inhibition, % at 10 µM | 280,000 tested, 0.61% active; in the data active = inhibition mostly above about 24%, no sharp cut-off; inactive = mostly below about 32%
tim10-1 inh = tim10-1 yeast growth inhibition | AID 463190 | inhibition, % at 20 µM | S. cerevisiae tim10-1 ts strain growth, BacTiter-Glo, 24 h | 330,000 tested, 2.2% active;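 active = inhibition of at least 40%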;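 note: mutant grown at 25 °C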
SKKanGAS inh = blocks kanamycin growth of S. pyogenes SKKanGAS strain; 300,000 tested, 1.3% active; inhibition, % at 7.5 µM; BacTiter-Glo, 6 h;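 active = mean replicate score, as percent of positive control median, at least 50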;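 note: strain carries kanamycin resistance gene driven by streptokinase promoter and grows in 40 µg/ml kanamycin; loss of luminescence reflects streptokinase promoter inhibition or plain growth inhibition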
TIM10 inh = growth inhibitors of TIM10 yeast strain; 330,000 tested, 1.4% active; S. cerevisiae TIM10 strain growth, BacTiter-Glo luminescence, 24 h; inhibition, % at 10 µM;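 active = inhibition of 40% or more at the single tested concentration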;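 note: wild-type TIM10 isogenic control strain grown at permissive 25 °C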
PfHsp90 yeast 2 = growth inhibition of yeast expressing Plasmodium Hsp90 | 310,000 tested, 0.32% active | AID 504621 | inhibition, % at 9.4 µM | S. cerevisiae expressing PfHsp90, BacTiter-Glo ATP, 48 h; yeast lacking PDR1 and PDR3 efflux regulators;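 active = every replicate shows inhibition above about 80%, whatever the replicate mean, limit read from the data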
tim23-1 inh = growth inhibitors of tim23-1 mutant yeast; 330,000 tested, 1.3% active; inhibition, % at 20 µM; S. cerevisiae tim23-1 growth, BacTiter-Glo luminescence, 24 h; AID 463212;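 active = growth inhibition of the mutant yeast at or above 50%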;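 note: temperature-sensitive mutant grown at 25 °C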
tim23-1 confirm = tim23-1 yeast growth inhibition, confirmed; shares compounds with tim23-1 inh; S. cerevisiae tim23-1 growth, BacTiter-Glo luminescence, 24 h; inhibition, % at 20 µM; 4,400 tested, 83% active;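 active = inhibition above about 39% in either of two replicate wells at 20 µM, limit read from the data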;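 note: temperature-sensitive tim23-1 mutant grown at 25 °C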
Each line names hits and unclear results; the compound was inactive in the other large screens (follow-up assays come after a bar, where shown). Sampled rows, rich in hits. Any-hit rate of the full collection: about 4.8%.

Cc1ccc(C(=O)NCC(=O)N(C)Cc2cccc(F)c2)s1	none (no result: NALP1 yeast inh, SKKanGAS inh)
COc1ccc(CCN2CC(C(=O)NCCc3ccccc3C)CCC2=O)cc1 (stereo unspecified)	none
O=C1ON=C(c2ccccc2)/C1=C/c1ccccc1	tim23-1 inh 50.6 | tim23-1 confirm 39.0
CCCn1c(-c2nonc2N)nc2ccccc21	none (no result: PfHsp90 yeast 2)
Cn1c(C(=O)NCCc2c[nH]c3ccccc23)cc2sccc21	tim23-1 inh 56.9 | tim23-1 confirm 57.2
CCc1csc(CCNC(=O)C2CCC(=O)N(Cc3ccccc3F)C2)n1 (stereo unspecified)	none
O=S(=O)(Nc1ccc(-n2cccc2)cc1)c1ccc(F)cc1	none
CCCCn1c(N)c(N(CCOC)C(=O)CSc2ccccc2C)c(=O)[nH]c1=O	none (no result: NALP1 yeast inh)
Cc1cc(NC(=O)CN2CCc3ccccc3C2)nc2c1c(=O)oc1ccccc12	tim23-1 inh 53.1 | tim23-1 confirm 62.4
CC(C)n1c2ccccc2c2nc3ccccc3nc21	tim23-1 inh 51.1 | tim23-1 confirm 52.1
Cc1cccc(-c2nc(C#N)c(NC3CCCCC3)o2)c1	none
COc1ccc(-n2nc(C(=O)NCC(=O)NC(C)C)c3ccccc3c2=O)cc1	none
O=C(CN1CCN(c2ccccc2F)CC1)c1ccc(O)cc1O	none
Cc1nc2ccc(NC(=O)CS(=O)(=O)c3ccccc3)cc2s1	none (no result: NALP1 yeast inh, PfHsp90 yeast 2)
COc1ccc(NC(=O)C#Cc2ccccc2)cc1	tim23-1 inh 51.4 | tim23-1 confirm 54.8
C[C@@]12C(=O)Nc3cc(F)c(F)cc3C(=O)N1[C@H]1c3cc(Cl)ccc3OC[C@@H]1[C@@H]2c1ccccc1	tim23-1 inh 50.6 (no result: NALP1 yeast inh, SKKanGAS inh) | tim23-1 confirm 44.5
N#Cc1c(NC(=O)c2ccc([N+](=O)[O-])o2)sc2c1CCC2	tim23-1 inh 57.7 | tim23-1 confirm 69.0
CC(/C=N/n1c(-c2ccc(C)cc2)n[nH]c1=S)=C\c1ccco1	none
O=C1CC(NNC(=O)c2ccc(Br)cc2)C(=O)N1 (stereo unspecified)	none
COc1ccc(C(C[N+](=O)[O-])c2c(C)cc3ccccn23)c(OC)c1 (stereo unspecified)	tim23-1 inh 81.7 | tim23-1 confirm 74.7
CCOC(=O)c1cccc(OC(=O)CCNC(=O)c2ccc(Cl)cc2)c1	tim23-1 inh 57.3 (no result: NALP1 yeast inh, SKKanGAS inh) | tim23-1 confirm 50.6
O=C(C#Cc1ccccc1)Nc1cccc(F)c1	tim23-1 inh 54.1 (no result: NALP1 yeast inh) | tim23-1 confirm 52.5
O=C(O/N=C(\c1ccccc1)c1ccncc1)c1ccccc1Cl	tim23-1 inh 52.0 | tim23-1 confirm 52.7
O=C(NC(NNc1ccc([N+](=O)[O-])cc1)(C(F)(F)F)C(F)(F)F)c1ccc(F)cc1	none
COc1ccc(S(=O)(=O)N2CCN(C(=O)c3ccc4ccccc4n3)CC2)cc1	tim23-1 inh 57.8 (no result: NALP1 yeast inh, SKKanGAS inh) | tim23-1 confirm 61.0
Cc1cccc(C(=O)Oc2cccc3c(O)cccc23)c1	tim23-1 inh 69.4 | tim23-1 confirm 51.5
COc1ccc(COn2c(=O)c(C)[n+]([O-])c3ccccc32)cc1OC	tim23-1 inh 89.3 | tim23-1 confirm inactive
C=CCc1c(C)nc(-c2ccccc2)nc1N/N=C(\C)c1ccc(N)cc1	none
COc1cc(/C=C/C(=O)c2ccc(C)c([N+](=O)[O-])c2)cc(OC)c1O	none
Cc1ccc(S(=O)(=O)N[C@@H](Cc2ccccc2)C(=O)CCl)cc1	tim23-1 inh 69.1 (no result: SKKanGAS inh) | tim23-1 confirm 47.8
Cc1ccc2c(c1)C(=O)N1[C@H]3c4ccccc4OC[C@@H]3[C@H](c3ccccc3)[C@]1(C)C(=O)N2	PfHsp90 yeast 2 105.2, tim23-1 inh 57.5 (no result: NALP1 yeast inh, SKKanGAS inh) | tim23-1 confirm 60.2
CCCCC(=O)NC(c1ccc(Cl)cc1)c1ccc2cccnc2c1O (stereo unspecified)	SKKanGAS inh 70.0, PfHsp90 yeast 2 113.6, tim23-1 inh 56.0 (no result: NALP1 yeast inh) | tim23-1 confirm 49.3
COc1cccc2c1OCC(CN1CCN(Cc3ccccc3F)C(CCO)C1)=C2 (stereo unspecified)	none
Cc1c(C(=O)OCC(=O)N2CCC(C)CC2)oc2ccccc12	tim23-1 inh 54.3 (no result: NALP1 yeast inh, PfHsp90 yeast 2) | tim23-1 confirm 57.8
CCOC(=O)N1CCN(C(=O)CCCn2c(=S)[nH]c3ccc(Br)cc3c2=O)CC1	none (no result: PfHsp90 yeast 2)
CN=C(NC1CCCCC1)c1ccc([N+](=O)[O-])cc1	none
O=S(=O)(c1ccc(Cl)cc1)N1CCN(c2ncnc3sccc23)CC1	tim23-1 inh 58.1 (no result: NALP1 yeast inh, SKKanGAS inh) | tim23-1 confirm inactive
Cc1ccc(C)c(N2CCN(C(=S)NC3CCCCC3)CC2)c1	none
COc1ccc(S(=O)(=O)N2N=C(C)Oc3ccccc3C2=O)cc1	none
CCCC(=O)NC(c1ccc(Cl)cc1)c1ccc2cccnc2c1O (stereo unspecified)	SKKanGAS inh 57.5, PfHsp90 yeast 2 115.3, tim23-1 inh 60.0 | tim23-1 confirm 59.5
CC(C)(C)C(=O)/C=c1\[nH]c(=O)/c(=C\c2ccc(F)cc2)s1	tim23-1 inh 52.1 | tim23-1 confirm 50.7
C[C@@]12C(=O)Nc3ccc(Br)cc3C(=O)N1[C@H]1c3ccccc3OC[C@@H]1[C@@H]2c1ccccc1	PfHsp90 yeast 2 105.1, tim23-1 inh 61.5 (no result: NALP1 yeast inh, SKKanGAS inh) | tim23-1 confirm 57.5
Cc1nn(CCC(N)=O)c2nc(-c3cccs3)cc(C(F)(F)F)c12	none
Cc1ccccc1-c1ocnc1C(=O)Nc1ccccc1NC(=O)c1ccccn1	tim23-1 inh 50.3 | tim23-1 confirm 49.2
Cc1ccc(NC(=O)Cn2ncc3c([nH]c4ccccc43)c2=O)cc1Cl	none
O=C(NCCCN1CCOCC1)c1cc2cc(Br)ccc2oc1=O	none
Cc1ccccc1C(=O)Oc1cccc2c(O)cccc12	tim23-1 inh 72.4 | tim23-1 confirm 49.1
CCOC(=O)c1sc(N(Cc2ccccc2)C(=O)CCl)nc1C	tim23-1 inh 62.0 | tim23-1 confirm 48.2
O=C(NC(=S)Nc1ccccc1N1CCOCC1)c1ccc(Br)cc1	tim23-1 inh 55.0 | tim23-1 confirm 53.7
CCC(=O)NC(/C=C/c1ccccc1)c1cc([N+](=O)[O-])c2cccnc2c1O (stereo unspecified)	none (no result: PfHsp90 yeast 2)
O=C1CN(C(=O)c2ccc(Br)o2)C(c2ccccc2)c2cc(F)ccc2N1 (stereo unspecified)	none
CCCCC(=O)NC(c1ccc(N(C)C)cc1)c1ccc2cccnc2c1O (stereo unspecified)	tim23-1 inh 53.7 | tim23-1 confirm 52.5
CSc1ccc(CN(C)C(C)C(=O)Nc2ccc(F)c(F)c2F)cc1 (stereo unspecified)	none
O=C(Nc1ncccn1)c1ccc([N+](=O)[O-])o1	none
Cc1ccc(NC(=O)C2C3CCC(O3)C2C(=O)O)cc1Cl (stereo unspecified)	none
c1coc(CNc2nc3ccccc3s2)c1	none
